ATXN viability – reduces viability in counter-screen for ATXN expression inhibitors; S2 cells (HEK-293 line with an ATXN2-luciferase reporter) viability, CellTiter-Fluor protease fluorescence, 24 h; 400,000 tested, 0.49% active; Potency, µM (titrated, usually from 56.7 µM), usual class: cytotoxic; note: nearly all actives have a fitted effect of over 40% in size
TGFb SMAD3 inh – blocks TGF-b signaling. 410,000 tested, 1.2% active. Potency, µM (titrated, usually from 46.1 µM), without a hit: at the highest dose activity, negative = inhibition, most hits filed as inhibitors. AID 588855. HepG2 CAGA-GFP TGF-b/SMAD3 reporter, GFP fluorescence, 18 h; TGF-beta stimulated, 500 pg/mL final; note: % is set by controls: 0 for no effect and ±100 for the full control effect; nearly all actives have a fitted effect of over 65% in size
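Using HEPG2 CAGA-GFP reporter cells at 1000 cells/well, we pinned test compounds, stimulated with recombinant TGF-beta (500 pg/mL final) and measured total well GFP after 18 h.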
ATXN2 expr inh – ATXN2 expression inhibition | Potency, µM (titrated, usually from 57 µM), for the others: top-dose activity change, negative = inhibition, hits mostly inhibitors | HEK-293 ATXN2-luciferase reporter, luminescence, 24 h | AID 1745845 | 360,000 tested, 0.72% active; note: % is set by controls: 0 for no effect and ±100 for the full control effect; nearly all actives have a fitted effect of over 55% in size
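qHTS (up to 57 uM final) was run with 24 h compound exposure of reporter cells at 37 °C. Each well was multiplexed: SteadyGlo luminescence measured ATXN2-luciferase expression after a fluorogenic Gly-Phe-AFC viability readout (25 uM final).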
HepG2 tox-1 – HepG2 cytotoxicity, counter-screen for TGF-b inhibitors; HepG2 CAGA-GFP viability, ATP luminescence, 18 h; Potency, µM (highest dose often 46.1 µM), for the others: top-dose activity change, negative = cytotoxicity, usual class: cytotoxic; 410,000 tested, 0.76% active
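HepG2 CAGA-GFP cells (1000/well, DMEM with 1% FBS) received compound, then TGF-beta at 500 pg/mL final, and were incubated 18 hours at 37 degrees C. Viability was read by CellTiter-Glo luminescence. Media-only wells were set as complete cell-killing and DMSO as no toxicity.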
Anesthetic bind – candidate novel general anesthetic via apoferritin binding; Potency, µM (top dose mostly 77.5 µM), without a hit: at the highest dose activity change, negative = displacement, usual class: inhibitors; AID 485281; P02791; 350,000 tested, 0.074% active; apoferritin/1-aminoanthracene competitive binding, fluorescence; note: % is set by controls: 0 for no effect and ±100 for the full control effect; nearly all actives have a fitted effect of over 20% in size
Target sequence (P02791 2-175 limits assumed): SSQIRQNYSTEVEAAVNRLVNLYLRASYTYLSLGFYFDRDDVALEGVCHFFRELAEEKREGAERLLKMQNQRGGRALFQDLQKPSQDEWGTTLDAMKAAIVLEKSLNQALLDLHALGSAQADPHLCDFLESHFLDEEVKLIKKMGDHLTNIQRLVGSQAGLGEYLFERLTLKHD
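In PBS, apoferritin at 10 uM is loaded with 1-AMA from a 50% saturated solution. After 10 min of compound exposure at ambient temperature, reduced 535 nm fluorescence indicates probe displacement.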
TGFb CAGA inh – confirmation of TGF-b signaling inhibitors in HepG2 reporter cells; AID 720534; HepG2 CAGA-GFP TGF-b reporter, GFP fluorescence, 18 h; cells stimulated with TGF-beta, 500 pg/mL; 1,600 tested, 63% active; Potency, µM (titrated, usually from 46.1 µM), for inactives: at the highest dose activity, negative = inhibition, usual class: inhibitors; shares compounds with TGFb SMAD3 inh; note: % is set by controls: 0 for no effect and ±100 for the full control effect; nearly all actives have a fitted effect of over 65% in size
HepG2 tox-2 – counter-screen for TGF-b inhibitors: cytotoxicity in HepG2 cells; shares compounds with TGFb SMAD3 inh; HepG2 CAGA-GFP viability, ATP luminescence, 18 h; cells stimulated with TGF-beta, 500 pg/mL; Potency, µM (doses to about 46.1 µM), for inactives: at the highest dose activity, negative = cytotoxicity, most hits filed as inhibitors; 1,600 tested, 27% active; note: % is set by controls: 0 for no effect and ±100 for the full control effect; nearly all actives have a fitted effect of over 70% in size
TGFb CCL64 inh – orthogonal confirmation of TGF-b inhibitors in CCL64 cells; 1,600 tested, 41% active; CCL64 CAGA-GFP reporter, TGF-b stimulated, GFP fluorescence, 18 h; shares compounds with TGFb SMAD3 inh; Potency, µM (series often up to 46.1 µM), for inactives: top-dose activity, negative = inhibition, most hits filed as inhibitors; note: nearly all actives have a fitted effect of over 65% in size
TGFb COP inh – validation of TGF-b inhibitors in HepG2 COP promoter reporter; shares compounds with TGFb SMAD3 inh; HepG2 COP-GFP TGF-b reporter, GFP fluorescence, 18 h; cells stimulated by added recombinant TGF-beta; Potency, µM (highest dose often 46.1 µM), without a hit: at the top dose activity, negative = inhibition, hits mostly inhibitors; 1,600 tested, 3% active; AID 720537; note: nearly all actives have a fitted effect of over 70% in size
* = called active by the depositor; i = inactive; ? = inconclusive; nt = no result shown; ! = not confirmed by another sample; [ ] = another dose, or the depositor's remark. The list is not random: actives were taken first. Their share in the collection is about 2.4%. Calls come from the whole dose curve; as a rule, active = well fitted curve in the direction sought with a large enough effect; inconclusive = small, poorly fitted or top-dose-only effect, or another doubt; inactive = no such curve, though single readings can be large; an effect the other way counts as inactive or inconclusive. Potency is the fitted concentration of half-maximal effect.

SMILES	ATXN viability	TGFb SMAD3 inh	ATXN2 expr inh	HepG2 tox-1	Anesthetic bind	TGFb CAGA inh	HepG2 tox-2	TGFb CCL64 inh	TGFb COP inh
CCCC[C@H]1COCCS(=O)(=O)N1Cc1ccc(Br)cc1	i	10µM*!	-18%	0%	-6%	?	-17%	?	16%
N=c1n(CCN2CCCCC2)c2ccccc2n1CC(=O)c1cccs1	i	?	?	-50%	-1%	41%	?	23µM*	50%
CCOc1ccc(S(=O)(=O)N2CCN(C(=S)NCc3ccco3)CC2)cc1	i	8.9µM*	-4%	-22%	-8%	?	-1%	?	3%
O=C(NCc1ccco1)c1ccccc1NS(=O)(=O)c1ccc(Cl)s1	i	-26%	-13%	-49%	-15%	nt	nt	nt	nt
CCC[C@H]1NC(=O)[C@H](C)N(C)C(=O)C(C)(C)C(=O)C(C)NC(=O)[C@H](Cc2ccc(OC)cc2)N(C)C(=O)[C@H](C(C)C)N(C)C(=O)CNC(=O)[C@H](CC(C)C)N(C)C(=O)CNC(=O)[C@H]([C@@H](C)CC)OC(=O)[C@H]1C (stereo not given in full)	?	1.1µM*	?	-7%	nt	0.37µM*	?	0.29µM*	96%
Cc1ccc(-c2csc(=Nc3ccc(F)cc3)n2Cc2ccc3c(c2)OCO3)cc1C	i	-13%	9%	-8%	-16%	nt	nt	nt	nt
CNC(=S)N/N=C/C1=CCC2CC1C2(C)C (stereo not given)	i	1.1µM*	0%	-14%	?	?	-8%	?	-10%
COc1cccc(NC(=O)COC(=O)C2CCCCC2)c1	i	26%	nt	-12%	nt	nt	nt	nt	nt
COC(=O)[C@@]1(Cc2ccc(OC)cc2)[C@H]2c3cc(C(=O)N4CCCC4)n(Cc4c(CO)[nH]cc(C)c4=O)c3C[C@H]2CN1C(=O)c1ccccc1	i	?	0%	-1%	6%	-14%	-1%	0%	-3%
O=S(=O)(Nc1ccc(C(O)(C(F)(F)F)C(F)(F)F)cc1)c1cccc2cccnc12	?	18µM*	?	-30%	nt	15µM*	-21%	-25%	40%
Cc1cc(C(=O)NCC2CCC3(CCN(Cc4ccc(-c5ccccc5)cc4)CC3)O2)n(C)n1 (stereo not given)	i	nt	nt	nt	nt	nt	nt	nt	nt
CO[C@H]1COC(=O)[C@H](C)NC(=O)[C@@H](C)COC(=O)[C@H]2CCCN2C(=O)C/C=C\[C@H]1C	nt	nt	nt	nt	-11%[15.3 µM]	nt	nt	nt	nt
COC(=O)c1ccc(C(=O)OC)c(NC(=O)CSc2cccc[n+]2[O-])c1	1.3µM*	3.5µM*	1µM*	6.3µM*	-2%	-15%	6%	-8%	11%
Cc1cc(C(=O)CSc2nncs2)c(C)n1Cc1ccco1	i	0%	-29%	20%	?	nt	nt	nt	nt
O=C(c1ccco1)N1CCCC(c2nc(-c3ccc(S(=O)(=O)NCc4ccccc4)cc3)no2)C1 (stereo not given)	?	?	28µM*	-69%	8%	15µM*	?	-22%	41%
CC[C@H](C)C1OC(=O)[C@@H](C)[C@@H](CC)NC(=O)[C@H](C)N(C)C(=O)C(C)(C)C(=O)C(C)NC(=O)[C@H](Cc2ccc(OC)cc2)N(C)C(=O)[C@H](C(C)C)N(C)C(=O)CNC(=O)[C@H](CC(C)C)N(C)C(=O)CNC1=O (stereo not given in full)	?	0.5µM*	?	4%	nt	1µM*	?	1.3µM*	47%
CCN1CCN(Cc2ccc(NC(=O)c3cc(NC(=O)c4ccno4)cc(OC)c3)cc2C(F)(F)F)CC1	?	?	?	-50%	-1%	nt	nt	nt	nt
Cc1cccc(CNc2ccc(C(CC(N)=O)NC(=O)Cc3cccc4ccccc34)cc2[N+](=O)[O-])c1 (stereo not given)	?	?	-30%	-17%	-11%	?	?	1.6µM*	-25%
O=C(Nc1ccccc1Cc1ccccc1)c1ccccc1NS(=O)(=O)c1ccc(Cl)s1	i	4.5µM*	?	-25%	-8%	5.8µM*	10µM*	9.2µM*	80%
O=C(NC1=C(Nc2ccc(Cl)cc2)C(=O)c2ccccc2C1=O)c1ccccc1	?	8.9µM*	-10%	28µM*	?	15µM*	21µM*	?	-28%
O=C(NCCc1cccs1)C1CC(c2ccccc2F)=NO1 (stereo not given)	i	?	23%	3%	-8%	-2%	7%	1%	1%
Cc1ccc(N2CCN(C(=O)c3ccccc3)CC2)c(C)c1	i	10µM*	-25%	-31%	-3%	?	7%	18µM*	15%
COc1ccc(-c2nc(NC(=O)C3CC(=O)N(c4ccc5c(c4)OCCO5)C3)sc2C)cc1 (stereo not given)	?	11µM*	13µM*	-1%	-19%	6.5µM*	?	?	31%
CCC1(OC(=O)CN(C)C)C(=O)OCc2c1cc1n(c2=O)Cc2cc3c(N)cccc3nc2-1 (stereo not given)	?	3.2µM*	?	3%	nt	5.8µM*	1.8µM*	?	16%
COc1cccc2c1C(=O)c1c(O)c3c(c(O)c1C2=O)C[C@@](O)(C(=O)CO)C[C@@H]3OC1CC(N)C(O)C(C)O1 (stereo not given in full)	12µM*	5.6µM*	?	14%	nt	2.6µM*	1.3µM*	3.3µM*	15%
Cc1cnc(C)c(-c2cc(F)cc3c2OC(CNC(=O)c2cc(Cl)ccc2F)C3)n1 (stereo not given)	i	nt	nt	nt	nt	nt	nt	nt	nt

Bioassay records as filed in PubChem.
